Test results published in PubChem BioAssay.
A number with no mark means an inactive call. Active and inactive are the calls of the source. Rule as the data show it, unless noted: active = inhibition above about 44%; inactive = the rest.

Tests used:
[1] = StAR promoter reporter inhibitors, counter-screen for LRH-1 inverse agonist project, cell-based, luminescence, high throughput (AID 651611; in the data active = inhibition above about 28%); conditions: StAR promoter luciferase reporter counterscreen, at 3.6 µM, hits give high values
[2] = biological target: Nuclear receptor subfamily 5 group A member 2 (Homo sapiens) (UniProt O00482); experiment: LRH-1 (NR5A2) inverse agonists, retest, confirmation, cell-based, luminescence (AID 651613; in the data active = inhibition above about 42%;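 also: HEK293T cells co-transfected with LRH-1 and StAR promoter luciferase reporter; 0% = vehicle wells and 100% = parental cells lacking receptor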); conditions: cell-based LRH-1 luciferase reporter, inverse agonism; at 3.6 µM; hits give high values
[3] = biological target: Steroidogenic factor 1 (Homo sapiens) (UniProt Q13285); experiment: SF1 (NR5A1) inverse agonists, counter-screen for LRH-1 inverse agonist project, cell-based, luminescence, high throughput (AID 651614); conditions: cell-based SF1 luciferase reporter, at 3.6 µM, hits give high values;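 also: cells cotransfected with StAR promoter reporter and SF1 expression vector; 0% = vehicle on cells with receptor and 100% = vehicle on cells lacking receptor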
[4] = VP16 transactivation reporter inhibitors, counter-screen for LRH-1 inverse agonist project, cell-based, luminescence, high throughput (AID 651615; in the data active = inhibition above about 33%); conditions: Gal4-VP16 luciferase reporter cells, at 3.6 µM, hits give high values
[5] = test system: transactivating tegument protein VP16 (Human herpesvirus 1); experiment: VP16 transactivation reporter inhibitors, counter-screen for SRC2 inhibitor project, cell-based, luminescence, single concentration (AID 652007; in the data active = inhibition above about 36%); conditions: cell-based VP16 transactivation luciferase reporter, at 8.9 µM, hits give high values
[6] = biological target: Nuclear receptor coactivator 2 (Homo sapiens) (UniProt Q15596); experiment: SRC2 coactivator transcriptional activity inhibitors, confirmation, cell-based, luminescence, HEK293, triplicate (AID 652008;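 active = mean inhibition above 46.5%, the solvent-only control mean plus 3 SD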;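 also: 0% = DMSO-treated cells and 100% = Gossypol at 36 µM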); conditions: HEK293 GAL4-SRC2 luciferase reporter, at 8.9 µM, hits give high values
Nuclear receptor coactivator 2 (Homo sapiens), sequence (Q15596 whole entry, looked up, the tested form may be a part): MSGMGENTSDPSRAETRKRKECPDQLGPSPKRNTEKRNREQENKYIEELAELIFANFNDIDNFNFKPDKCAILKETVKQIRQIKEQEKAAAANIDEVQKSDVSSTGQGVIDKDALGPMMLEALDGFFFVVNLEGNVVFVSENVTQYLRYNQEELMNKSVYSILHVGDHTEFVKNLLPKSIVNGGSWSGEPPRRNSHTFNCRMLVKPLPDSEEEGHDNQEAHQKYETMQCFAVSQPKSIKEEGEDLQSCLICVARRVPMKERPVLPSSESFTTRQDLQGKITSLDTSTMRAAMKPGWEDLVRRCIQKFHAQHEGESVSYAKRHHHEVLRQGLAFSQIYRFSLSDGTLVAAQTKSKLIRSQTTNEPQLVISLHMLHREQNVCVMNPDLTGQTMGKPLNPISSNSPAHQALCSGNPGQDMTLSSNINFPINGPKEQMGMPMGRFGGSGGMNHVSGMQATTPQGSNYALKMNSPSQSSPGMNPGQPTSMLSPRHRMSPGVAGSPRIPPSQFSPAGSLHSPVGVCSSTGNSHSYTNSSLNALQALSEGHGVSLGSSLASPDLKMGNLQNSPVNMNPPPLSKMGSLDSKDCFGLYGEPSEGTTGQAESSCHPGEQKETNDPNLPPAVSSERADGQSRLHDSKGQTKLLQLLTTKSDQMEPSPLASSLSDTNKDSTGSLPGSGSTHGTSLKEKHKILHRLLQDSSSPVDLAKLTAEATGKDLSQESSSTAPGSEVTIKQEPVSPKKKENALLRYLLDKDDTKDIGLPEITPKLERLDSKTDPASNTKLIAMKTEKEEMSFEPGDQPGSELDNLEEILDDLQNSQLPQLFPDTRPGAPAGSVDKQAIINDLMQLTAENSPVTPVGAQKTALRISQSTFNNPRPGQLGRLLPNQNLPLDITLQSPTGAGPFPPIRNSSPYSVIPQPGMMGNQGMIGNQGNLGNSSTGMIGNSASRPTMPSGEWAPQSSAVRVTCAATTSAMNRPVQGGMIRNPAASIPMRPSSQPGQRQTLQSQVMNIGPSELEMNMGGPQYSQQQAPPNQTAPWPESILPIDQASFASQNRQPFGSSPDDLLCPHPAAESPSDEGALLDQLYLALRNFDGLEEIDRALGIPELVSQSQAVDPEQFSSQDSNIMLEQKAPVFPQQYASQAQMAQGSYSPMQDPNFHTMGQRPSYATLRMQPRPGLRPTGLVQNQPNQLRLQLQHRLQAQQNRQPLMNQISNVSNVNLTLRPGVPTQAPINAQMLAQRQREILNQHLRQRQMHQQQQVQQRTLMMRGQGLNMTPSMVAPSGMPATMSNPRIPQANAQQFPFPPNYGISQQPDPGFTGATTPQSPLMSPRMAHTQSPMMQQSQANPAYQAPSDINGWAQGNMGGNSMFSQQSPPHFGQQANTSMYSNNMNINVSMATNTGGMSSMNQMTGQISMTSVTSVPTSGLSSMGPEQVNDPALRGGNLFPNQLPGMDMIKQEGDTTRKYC

Nuclear receptor subfamily 5 group A member 2 (Homo sapiens), sequence (O00482 whole entry, looked up): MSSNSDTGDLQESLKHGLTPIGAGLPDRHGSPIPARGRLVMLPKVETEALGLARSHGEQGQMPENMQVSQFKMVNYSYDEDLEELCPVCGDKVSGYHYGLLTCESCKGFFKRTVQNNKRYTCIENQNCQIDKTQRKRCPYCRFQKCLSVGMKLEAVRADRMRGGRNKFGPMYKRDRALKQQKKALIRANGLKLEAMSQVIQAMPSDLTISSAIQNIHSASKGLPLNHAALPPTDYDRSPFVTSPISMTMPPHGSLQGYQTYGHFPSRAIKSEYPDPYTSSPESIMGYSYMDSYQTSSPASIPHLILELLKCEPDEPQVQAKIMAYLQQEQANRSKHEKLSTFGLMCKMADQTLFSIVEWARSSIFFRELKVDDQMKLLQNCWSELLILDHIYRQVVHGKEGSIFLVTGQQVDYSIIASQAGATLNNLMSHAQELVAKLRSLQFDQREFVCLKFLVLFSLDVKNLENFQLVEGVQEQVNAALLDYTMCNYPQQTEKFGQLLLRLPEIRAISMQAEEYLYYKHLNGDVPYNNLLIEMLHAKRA
Steroidogenic factor 1 (Homo sapiens), sequence (Q13285 whole entry, looked up, the tested form may be a part): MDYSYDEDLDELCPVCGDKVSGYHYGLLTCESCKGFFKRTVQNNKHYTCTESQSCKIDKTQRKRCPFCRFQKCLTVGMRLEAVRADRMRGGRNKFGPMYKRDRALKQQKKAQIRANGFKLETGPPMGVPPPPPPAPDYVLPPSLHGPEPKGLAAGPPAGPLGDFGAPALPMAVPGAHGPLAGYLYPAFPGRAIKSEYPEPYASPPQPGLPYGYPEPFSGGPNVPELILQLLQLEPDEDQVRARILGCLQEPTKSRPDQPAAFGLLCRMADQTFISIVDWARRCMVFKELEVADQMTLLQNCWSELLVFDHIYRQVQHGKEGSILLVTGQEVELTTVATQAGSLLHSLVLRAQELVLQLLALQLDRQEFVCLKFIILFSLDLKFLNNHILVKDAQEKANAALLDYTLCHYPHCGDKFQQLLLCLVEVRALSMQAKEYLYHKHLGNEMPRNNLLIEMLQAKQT

SMILES | inhibition [1] | inhibition [2] | inhibition [3] | inhibition [4] | inhibition [5] | inhibition [6]
N#CCCn1cc(C(=O)Nc2ccccc2Br)c(-c2ccc([N+](=O)[O-])cc2)n1 | 18.4% | 61.5% (active) | 51.6% (active) | 1.09% | – | –
CCOC(=O)c1c(C)n(CC(O)CN2CCOCC2)c2cc(Br)c(OC)cc12 (configuration not stated) | 22% | 57.1% (active) | 47.9% (active) | -12.2% | – | –
Cc1nn(Cc2ccccc2)c(C)c1C(=O)OCC(=O)Nc1ccccc1SCC#N | -1.13% | 58.8% (active) | 52.9% (active) | 2% | – | –
CCN1CCN(c2cc(N3CCCC3)c([N+](=O)[O-])cc2F)CC1 | 1.38% | 51.2% (active) | 46.4% (active) | 15.6% | – | –
Cc1cc(OCC(=O)OC(C)C)c2c3c(c(=O)oc2c1)CCCC3 | 14.7% | 57.9% (active) | 54.9% (active) | -9.99% | – | –
CCOC(=O)[C@]12Cc3c(cc(OC)c(OC)c3OC)[C@H]1N(C1CCCCC1)C(=O)c1ccccc12 | 45.9% (active) | 99.8% (active) | 46.2% (active) | 89.3% (active) | – | –
COC1C(O)C(C)OC(OC2CCC3(C)C(CCC4C3C(O)CC3(C)C(C5=CC(=O)OC5)CCC43O)C2)C1O (configuration not stated) | 97.3% (active) | 110% (active) | 98.8% (active) | 91.1% (active) | 57.6% (active) | 22.7%
COc1cc2c(cc1OC)[C@@H]1C(=O)c3ccc4c(c3O[C@@H]1CO2)C[C@H](C(C)C)O4 | 34.2% (active) | 68.7% (active) | 61.4% (active) | 57.4% (active) | – | –
N#CCCn1cc(C(=O)Nc2ccccc2Cl)c(-c2ccc([N+](=O)[O-])cc2)n1 | 16.9% | 57.2% (active) | 59.8% (active) | -6.5% | – | –
N#Cc1ccc(NC(=S)N2Cc3ccccc3-n3nncc3C2)cc1 | -5.3% | 56.4% (active) | 47.5% (active) | 10.9% | – | –
C[C@@H]1O[C@@H](O[C@H]2C[C@@H](O)[C@]3(CO)[C@H]4[C@H](O)C[C@]5(C)[C@@H](C6COC(=O)C6)CC[C@]5(O)[C@@H]4CC[C@]3(O)C2)[C@H](O)[C@H](O)[C@H]1O (some centres not stated) | 92.4% (active) | 103% (active) | 87.3% (active) | 66.4% (active) | – | –
CCOC(=O)[C@]12Cc3cc(Cl)ccc3[C@H]1N(CC(=O)OC)C(=O)c1ccccc12 | 72.7% (active) | 94.3% (active) | 64.4% (active) | 81.1% (active) | – | –
CCOC(=O)[C@]12Cc3cc(C)ccc3[C@H]1N(C1CCCCC1)C(=O)c1ccccc12 | 71.1% (active) | 102% (active) | 71.5% (active) | 88.4% (active) | – | –
CCOC(=O)[C@]12Cc3cc(C)ccc3[C@H]1N(C1CCCCC1)C(=O)c1cc(OC)ccc12 | 63.5% (active) | 97.4% (active) | 78.2% (active) | 87.9% (active) | – | –
CCOc1cc(C=O)ccc1O | -4.06% | 41.4% (active) | 47.9% (active) | -3.05% | – | –
CC(=O)O[C@H]1C[C@@H]2OC3C=C(C)CCC3(C)[C@@]1(C)[C@@]21CO1 (some centres not stated) | 95.6% (active) | 109% (active) | 96.8% (active) | 96.8% (active) | 79.3% (active) | 77.9% (active)
COC1/C=C/C=C(\C)Cc2cc(O)c(Cl)c(c2)N(C)C(=O)CC(OC(=O)C(C)C)C2(C)OC2C(C)C2CC1(O)NC(=O)O2 (configuration not stated) | 64.9% (active) | 60.1% (active) | 62.5% (active) | 32.6% (active) | – | –
COc1ccc(NS(=O)(=O)c2ccc(OCC(=O)N3CCN(C)CC3)cc2)cc1Cl | 2.1% | 48.2% (active) | 34.7% | 3.62% | – | –
COC(=O)C(C)Oc1cc(C)cc2oc(=O)c3c(c12)CCC3 (configuration not stated) | 47.8% (active) | 76.3% (active) | 67.7% (active) | -163% | – | –
CCCCn1c(NC(=O)c2ccc(Br)o2)c(C(=O)OCC)c2nc3ccccc3nc21 | 27.1% | 27.8% | 45.6% (active) | 7.64% | – | –
Cc1ccccc1-n1c(/C=C/c2ccccn2)nc2ccccc2c1=O | 35.8% (active) | 49.5% (active) | 52% (active) | 5.08% | – | –
COc1ccccc1-n1c(/C=C/c2ccccn2)nc2ccccc2c1=O | 16.9% | 63.3% (active) | 53.7% (active) | 4.69% | – | –
